Drawing on PubChem BioAssay (NCATS), this text covers Potency for 48 compounds.

Experiment [1] is described as follows: Primary qHTS for Huh7 cytotoxicity: counterscreen for inhibitors of MERS-S pseudotyped particle cell entry (AID 1479147). The conditions noted are these: cell viability read-out; series mostly up to 57.1 µM. (In general: qHTS replaces the single test concentration by a dilution series.)
Experiment [2] in a line: Primary qHTS for inhibitors of SARS-S pseudo-typed particle cell entry (AID 1479145). Further: nearly all actives have a fitted effect of over 45% in size. Particulars: SARS-S pseudotyped particle cell entry, luciferase reporter; series mostly up to 57.1 µM.
Experiment [3] in a line: Primary qHTS for Vero E6 cytotoxicity: counterscreen for inhibitors of SARS-S pseudo-typed particle cell entry (AID 1479150). Particulars: cell viability; series mostly up to 57.1 µM.
The nature of experiment [4]: Primary qHTS for inhibitors of MERS-S pseudo-typed particle cell entry (AID 1479149). Further: nearly all actives have a fitted effect of over 60% in size. Particulars: MERS-S pseudotyped particle entry, luciferase; series mostly up to 57.1 µM.
Experiment [5] is described as follows: Confirmatory qHTS for VERO E6 Cytotoxicity Assay: Counterscreen for SARS-CoV-2 CPE Assay (AID 1508605). Further: nearly all actives have a fitted effect of over 60% in size. The conditions noted are these: cell viability luminescence; series mostly up to 20 µM.

Molecules are shown by their SMILES. Results filed as inconclusive are left out. Active and inactive are the calls of the source. The call rests on the fitted dose curve.
Potency means the concentration at half of the fitted maximal effect.

In the case of `Clc1ccccc1C(c1ccccc1)(c1ccccc1)n1ccnc1`, the Potency result in experiment [1] was “inactive”.

Regarding `COc1cc(C(=O)OCCCN2CCCN(CCCOC(=O)c3cc(OC)c(OC)c(OC)c3)CC2)cc(OC)c1OC`, the Potency in experiment [2] was 11.2 µM (active). In addition, the Potency result in experiment [1] and in experiment [3] was “inactive” each time.

Consider `N=C(N)c1ccc2cc(OC(=O)c3ccc(N=C(N)N)cc3)ccc2c1`, for which the Potency entry in experiment [2], in experiment [1] and in experiment [3] was “inactive” each time.

Regarding `C[n+]1cc2c3c(ccc2c2ccc4cc5c(cc4c21)OCO5)OCO3`, the Potency in experiment [1] was 8.91 µM (active).

With `CCc1ccc(C(=O)C(C)CN2CCCCC2)cc1` (centres undefined), the Potency result in experiment [1], in experiment [4] and in experiment [3] was “inactive” in each case.

On to `CCN(CC)CCCN(c1ccccc1)C1Cc2ccccc2C1`, for which the Potency in experiment [2] is 17.8 µM (active). The Potency result in experiment [3] is “inactive”.

Regarding `CC1=C(C(=O)OC(C)C)C(c2cccc([N+](=O)[O-])c2)C(C(=O)OC2CN(C(c3ccccc3)c3ccccc3)C2)=C(N)N1` (centres undefined), the Potency result in experiment [1] and in experiment [4] was “inactive” in each case.

On to `CN(C)c1ccc(C(=C2C=CC(=[N+](C)C)C=C2)c2ccc(N(C)C)cc2)cc1`, for which the Potency in experiment [2] was 1 µM (active); in experiment [4], 1.12 µM (active).

For the compound `CCOCCOC(=O)/C=C/c1ccc(OC)cc1`, the Potency entry in experiment [1], in experiment [4] and in experiment [3] was “inactive” throughout.

Consider `CCCCOc1cc(C(=O)OCCN(CC)CC)ccc1N`, for which the Potency result in experiment [2] and in experiment [3] was “inactive” in each case.

Turning to `COc1ccc(CCN(C)CCCC(C#N)(c2cc(OC)c(OC)c(OC)c2)C(C)C)cc1OC` (centres undefined), the Potency result in experiment [1] and in experiment [4] was “inactive” throughout.

In the case of `O=C(Nc1ccc([N+](=O)[O-])cc1Cl)c1cc(Cl)ccc1O`, the Potency is 0.501 µM (active) in experiment [2], 2 µM (active) in experiment [4] and 1.58 µM (active) in experiment [3].

As to `C#C[C@]1(O)CC[C@H]2[C@@H]3CCc4cc(O)ccc4[C@H]3CC[C@@]21C`, the Potency result in experiment [2] and in experiment [3] was “inactive” each time.

As to `O=C(O)c1cccc(-c2noc(-c3ccccc3F)n2)c1`, the Potency result in experiment [2] and in experiment [4] was “inactive” in each case.

With `Cc1cc2nc3ccc(=[N+](C)C)cc-3sc2cc1N`, the values for the Potency in experiment [2] and in experiment [4] were 14.1 µM (active) and 17.8 µM (active), respectively.

As for `CC(=O)Oc1ccc(C2(c3ccc(OC(C)=O)cc3)Oc3ccccc3NC2=O)cc1`, the Potency result in experiment [1] and in experiment [4] was “inactive” each time.

`COc1ccc2[nH]c(S(=O)Cc3ncc(C)c(OC)c3C)nc2n1` (centres undefined): the Potency in experiment [2] was 20 µM (active). The Potency result in experiment [1] and in experiment [3] was “inactive” each time.

In the case of `CN(C)c1ccc(C(=C2C=CC(=[N+](C)C)C=C2)c2ccccc2)cc1`, the values for the Potency in experiment [2] and in experiment [4] were 2.24 µM (active) and 0.891 µM (active), respectively.

Consider `CCCCOc1cc(C(=O)NCCN(CC)CC)c2ccccc2n1`, for which, in experiment [2], the Potency is 14.1 µM (active). Besides, the Potency result in experiment [3] and in experiment [5] was “inactive” throughout.

Regarding `COc1ccc(-c2nc3ccc(C4=NNC(=O)CC4C)cc3[nH]2)cc1` (centres undefined), the Potency entry in experiment [2], in experiment [4] and in experiment [3] was “inactive” throughout.

As for `CN1CCCC(CC2c3ccccc3Sc3ccccc32)C1` (centres undefined), the Potency in experiment [2] is 20 µM (active). Moreover, the Potency result in experiment [3] was “inactive”.

With `Oc1c(I)cc(Cl)c2cccnc12`, the Potency result in experiment [2] and in experiment [3] was “inactive” throughout. The Potency in experiment [5] is 3.16 µM (active).

In the case of `CNC[C@H](O)c1ccc(O)c(O)c1`, the Potency result in experiment [2], in experiment [4] and in experiment [3] was “inactive” in each case.

For the compound `C(=C\c1ccccc1)/CN1CCN(C(c2ccccc2)c2ccccc2)CC1`, the Potency result in experiment [1], in experiment [4] and in experiment [3] was “inactive” each time.

As for `CCCCC(CC)COC(=O)C(C#N)=C(c1ccccc1)c1ccccc1` (centres undefined), the Potency result in experiment [1], in experiment [4] and in experiment [3] was “inactive” throughout.

As for `CC[N+](CC)(CC(=O)Nc1c(C)cccc1C)Cc1ccccc1`, the Potency result in experiment [1], in experiment [4] and in experiment [3] was “inactive” each time.

In the case of `CN(Cc1cc(Br)cc(Br)c1N)C1CCCCC1`, the Potency result in experiment [1], in experiment [4] and in experiment [3] was “inactive” each time.

As for `CCCCN1CCCC[C@H]1C(=O)Nc1c(C)cccc1C`, the Potency entry in experiment [1], in experiment [4] and in experiment [3] was “inactive” throughout.

Consider `CCOc1ccc(Cc2nccc3cc(OCC)c(OCC)cc23)cc1OCC`, for which the results for the Potency in experiment [1], in experiment [4] and in experiment [3] were 12.6 µM (active), 3.55 µM (active) and 17.8 µM (active), respectively.

As to `CN1CCN(C2=Nc3ccccc3Sc3ccc(Cl)cc32)CC1`, the Potency entry in experiment [1], in experiment [4] and in experiment [3] was “inactive” throughout.

Regarding `NC(=O)Cc1cccc(C(=O)c2ccccc2)c1N`, the Potency entry in experiment [1], in experiment [4] and in experiment [3] was “inactive” in each case.

On to `CCN(CC)C(=O)Nc1ccc(OCC(O)CNC(C)(C)C)c(C(C)=O)c1` (centres undefined), for which the Potency entry in experiment [1], in experiment [4] and in experiment [3] was “inactive” throughout.

Regarding `c1ccc(CC2=NCCN2)cc1`, the Potency entry in experiment [1], in experiment [4] and in experiment [3] was “inactive” throughout.

As for `C/C=C(/C(=C/C)c1ccc(O)cc1)c1ccc(O)cc1`, the Potency entry in experiment [1], in experiment [4] and in experiment [3] was “inactive” each time.

Regarding `O=C(NC1CCN(CCc2c[nH]c3ccccc23)CC1)c1ccccc1`, the Potency entry in experiment [1], in experiment [4] and in experiment [3] was “inactive” in each case.

As for `CCOC(=O)OCC/C(SC(=O)OCC)=C(\C)N(C=O)Cc1cnc(C)nc1N`, the Potency entry in experiment [1], in experiment [4] and in experiment [3] was “inactive” throughout.

As to `CCOc1ccccc1C(N)=O`, the Potency result in experiment [1], in experiment [4] and in experiment [3] was “inactive” throughout.

With `Cc1cc(C(C)(C)C)cc(C)c1CC1=NCCN1`, the Potency entry in experiment [1], in experiment [4] and in experiment [3] was “inactive” throughout.

For the compound `C[N+]1(C)CCC(=C(c2ccccc2)c2ccccc2)CC1`, the Potency result in experiment [1], in experiment [4] and in experiment [3] was “inactive” throughout.

`CN1CCN(c2c(F)cc3c(=O)c(C(=O)O)cn(CCF)c3c2F)CC1`: the Potency result in experiment [1], in experiment [4] and in experiment [3] was “inactive” each time.

Consider `C#CC1(O)CC[C@H]2[C@@H]3CCC4=CCCC[C@@H]4[C@H]3CC[C@@]21C` (some centres undefined), for which the Potency result in experiment [1], in experiment [4] and in experiment [3] was “inactive” in each case.

For `CCOC(=O)[C@H](CCc1ccccc1)N[C@@H](C)C(=O)N1C(=O)N(C)C[C@H]1C(=O)O`, the Potency entry in experiment [1], in experiment [4] and in experiment [3] was “inactive” in each case.

For the compound `O=C(O)c1ccccc1Nc1cc(Cl)ccc1C(=O)O`, the Potency result in experiment [1], in experiment [4] and in experiment [3] was “inactive” throughout.

With `CCOC(CN1CCN(CC(C)C(=O)c2ccccc2)CC1)c1ccccc1` (centres undefined), the Potency result in experiment [1], in experiment [4] and in experiment [3] was “inactive” in each case.

As for `OCc1ccccc1O`, the Potency entry in experiment [1], in experiment [4] and in experiment [3] was “inactive” in each case.

Turning to `NS(=O)(=O)c1cc(C(=O)O)c(NCc2ccco2)cc1Cl`, the Potency result in experiment [1], in experiment [4] and in experiment [3] was “inactive” throughout.

Consider `COc1ccnc2c1CCCCC2S(=O)c1nc2ccccc2[nH]1` (centres undefined), for which the Potency entry in experiment [1], in experiment [4] and in experiment [3] was “inactive” throughout.

For the compound `CC(Oc1c(Cl)cccc1Cl)C1=NCCN1` (centres undefined), the Potency entry in experiment [1], in experiment [4] and in experiment [3] was “inactive” in each case.
